Screening data as filed in PubChem.
BioA inh = inhibitors of Mycobacterium tuberculosis BioA enzyme. purified M. tuberculosis BioA enzyme, plate reader. inhibition, % at 9.99 µM. 0.096% of 360,000 active. AID 602481; in the data active = inhibition above about 40%
RecA splice inh = blocks M. tuberculosis RecA intein splicing; P9WHJ3; cell-free RecA intein splicing, fluorescence; inhibition, % (no concentration beside the values); 0.75% of 290,000 active; AID 2221; in the data active = inhibition above about 30%;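 also: 0% = vehicle wells and 100% = reference inhibitor control wells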
FadD28 FP inh = M. tuberculosis FadD28 bisubstrate binding inhibition; inhibition, % at 12.5 µM; FadD28 bisubstrate probe binding, fluorescence polarization; 0.22% of 360,000 active; in the data active = inhibition above about 8.5%, passing the limit was not always enough
UGM FP inh = blocks M. tuberculosis UGM enzyme; P9WIQ1; purified UGM, fluorescence polarization probe displacement; inhibition, % at 10 µM; 0.06% of 320,000 active; AID 504406; in the data active = inhibition above about 10%, passing the limit was not always enough
Target sequence (P9WIQ1 whole entry, looked up): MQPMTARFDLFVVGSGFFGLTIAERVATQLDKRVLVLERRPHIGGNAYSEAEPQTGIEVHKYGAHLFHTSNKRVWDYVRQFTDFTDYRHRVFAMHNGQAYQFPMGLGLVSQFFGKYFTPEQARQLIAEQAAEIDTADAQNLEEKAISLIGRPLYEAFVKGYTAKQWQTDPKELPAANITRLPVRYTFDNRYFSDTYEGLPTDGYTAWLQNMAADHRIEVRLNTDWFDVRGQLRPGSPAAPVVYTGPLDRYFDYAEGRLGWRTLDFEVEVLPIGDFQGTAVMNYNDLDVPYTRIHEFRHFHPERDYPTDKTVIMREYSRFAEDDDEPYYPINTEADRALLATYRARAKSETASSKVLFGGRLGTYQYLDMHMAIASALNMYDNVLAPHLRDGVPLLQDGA
TcdB GH inh = TcdB glycohydrolase inhibition. P18177. TcdB glycohydrolase enzymatic assay, plate reader. inhibition, % at 9.99 µM. 0.24% of 350,000 active; in the data active = inhibition above about 10%
Rv3671c inh = inhibitors of M. tuberculosis serine protease Rv3671c; inhibition, % at 5.96 µM; 0.048% of 320,000 active; AID 2606; in the data active = inhibition above about 38%;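 also: extracellular domain of Rv3671c used as enzyme; 0% = enzyme with DMSO and 100% = no enzyme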
* = called active by the depositor; ! = a repeat was not active. An excerpt weighted towards active compounds, which were near 0.97% of everything screened.

`CCOC(=O)c1ccc(NC(=S)NNC(=O)C2(C)CC2(Cl)Cl)cc1` (stereo unspecified) gave BioA inh 0, RecA splice inh 1, FadD28 FP inh 15*, UGM FP inh 2 and Rv3671c inh -6.
S=C(Nc1ccc2nsnc2c1)N1CCCCCC1 was read as RecA splice inh 55*, FadD28 FP inh -1, UGM FP inh -2, TcdB GH inh 0 and Rv3671c inh -162.
Cc1cccc(NC(=O)CN(C)S(=O)(=O)c2cnc[nH]2)c1 was read as BioA inh 3, RecA splice inh 0, FadD28 FP inh -3, UGM FP inh 2 and Rv3671c inh 2.
For O=c1c(OC2OC(CO)C(O)C(O)C2O)c(-c2ccc(O)c(O)c2)oc2cc(O)cc(O)c12 (stereo unspecified) the results were BioA inh 0, RecA splice inh -4, FadD28 FP inh -2, UGM FP inh 0, TcdB GH inh 14* and Rv3671c inh 7.
For O=C(O)c1cc(-c2ccco2)nc2ccc(Br)cc12 the results were BioA inh -2, RecA splice inh -1, FadD28 FP inh 29*!, UGM FP inh 2 and Rv3671c inh -5.
For COc1ccc2[nH]c(=O)c(CN(C3CCCCC3)C(c3nnnn3Cc3ccco3)C(C)C)cc2c1 (stereo unspecified) the results were RecA splice inh 33*, FadD28 FP inh 0, UGM FP inh -1 and Rv3671c inh -7.
`COc1ccc(/C=N/NC(=O)c2nn(-c3ccccc3)c(=O)c3c(N)scc23)cc1` gave BioA inh 3, RecA splice inh 68*, FadD28 FP inh 0, UGM FP inh 0 and Rv3671c inh -49.
Screening CC(=O)Oc1ccc(N(C(C)=O)S(=O)(=O)c2ccc(C)cc2C)c2ccccc12 returned BioA inh -1, RecA splice inh 1, FadD28 FP inh -2, UGM FP inh 1 and TcdB GH inh 1.
Screening CC(C)CNC(=O)COc1ncnc2ccccc12 returned RecA splice inh 0, FadD28 FP inh 0, UGM FP inh 2 and Rv3671c inh 1.
For COc1ccc(/C=C2\SC(=S)N(CCC(=O)Nc3cccc(O)c3)C2=O)cc1OC the results were BioA inh 0, RecA splice inh 2, FadD28 FP inh -1, UGM FP inh 1, TcdB GH inh 1 and Rv3671c inh -42.
For COC(=O)c1ccc(-n2c(C)nc3ccccc3c2=O)cc1 the results were BioA inh 4, RecA splice inh 3, FadD28 FP inh -2, UGM FP inh 0 and Rv3671c inh 2.
Screening CNC(C(=O)c1ccccc1)C(OC)c1cccc([N+](=O)[O-])c1 (stereo unspecified) returned RecA splice inh 1, FadD28 FP inh -3, UGM FP inh 0, TcdB GH inh 21* and Rv3671c inh 4.
O=C(CCl)Nc1ccc(N2CCCCCC2)cc1 was read as BioA inh 0, RecA splice inh 48*, FadD28 FP inh -1, UGM FP inh -2, TcdB GH inh -11 and Rv3671c inh 6.
Screening O=C(N/N=C/c1cn(Cc2cccc(F)c2)c2ccccc12)c1cc(O)cc(O)c1 returned BioA inh 0, RecA splice inh 4, FadD28 FP inh 17*, UGM FP inh -1 and TcdB GH inh 1.
O=C(O)c1cccc(NS(=O)(=O)c2ccc3nnn(O)c3c2)c1 was read as BioA inh -3, RecA splice inh -1, FadD28 FP inh -1, UGM FP inh 4 and Rv3671c inh -1.
Cc1ccc(S(=O)(=O)Nc2ccc3c(c2)C(=O)N([C@@H](C)CO)C[C@@H](C)[C@H](CN(C)Cc2ccc(C(F)(F)F)cc2)OCCCC[C@@H](C)O3)cc1 was read as BioA inh 4 and TcdB GH inh 1.
O=C(NN=C1CCCC1)c1cc(Cl)cc(Cl)c1O was read as BioA inh 2, RecA splice inh 9, FadD28 FP inh 20*, UGM FP inh 0, TcdB GH inh 0 and Rv3671c inh 7.
Screening CSC(=NC(C)c1ccccc1)NS(=O)(=O)c1cccs1 (stereo unspecified) returned BioA inh 0, RecA splice inh 3, FadD28 FP inh -2, UGM FP inh -1, TcdB GH inh 1 and Rv3671c inh 7.
`Cc1c(COc2ccc3ccccc3c2)nnn1CC(=O)NS(=O)(=O)c1ccccc1C(F)(F)F` gave BioA inh 0, FadD28 FP inh -1 and TcdB GH inh -5.
`O=[N+]([O-])c1ccc(S(=O)(=O)Nc2nc(-c3ccccc3)cs2)cc1` gave BioA inh 2, RecA splice inh 4, FadD28 FP inh 2, UGM FP inh -1, TcdB GH inh 13* and Rv3671c inh 3.
O=C(O)[C@@H](c1ccccc1)N1Cc2ccccc2C1=O was read as BioA inh -1, RecA splice inh 32*, FadD28 FP inh 0, UGM FP inh -2, TcdB GH inh -5 and Rv3671c inh 7.
`CCC(=O)N1CCC2(CC1)CN(S(=O)(=O)c1ccccc1)[C@H](CO)c1[nH]c3cc(OC)ccc3c12` gave TcdB GH inh 0.
Screening Cc1cc(C)c2nc(C)cc(N/N=C/c3ccc(O)cc3)c2c1 returned BioA inh -2, RecA splice inh -9, FadD28 FP inh 1, UGM FP inh -1, TcdB GH inh 16* and Rv3671c inh 12.
Screening COc1ccc(CN(C)C[C@@H]2Oc3ccc(NC(=O)CCCN(C)C)cc3C(=O)N([C@@H](C)CO)C[C@H]2C)cc1 returned BioA inh 1 and TcdB GH inh 1.
Cc1ccccc1CS(=O)(=O)c1nnc([C@H](CC(C)C)NC(=O)OC(C)(C)C)o1 was read as BioA inh -2, RecA splice inh 52*, FadD28 FP inh 0, UGM FP inh 0, TcdB GH inh 1 and Rv3671c inh 2.
For O=C(COC(=O)[C@@H]1CC(O)CN1S(=O)(=O)c1ccccc1[N+](=O)[O-])c1ccccc1 (stereo partly specified) the results were BioA inh -1, RecA splice inh 0, FadD28 FP inh -3, UGM FP inh 4, TcdB GH inh 3 and Rv3671c inh 4.
Screening C[C@@H]1CCCCO[C@@H](CN(C)C(=O)Nc2ccc(C(F)(F)F)cc2)[C@@H](C)CN([C@H](C)CO)C(=O)c2cc(NC(=O)c3ccncc3)ccc2O1 returned TcdB GH inh -2.
For CCc1cccc2c(C(=O)COC(=O)c3nccnc3N)c[nH]c12 the results were BioA inh -1, RecA splice inh -1, FadD28 FP inh 3, UGM FP inh 0, TcdB GH inh 2 and Rv3671c inh 5.
Screening Cn1cc(/C=N/Nc2ccccc2)c2ccccc21 returned RecA splice inh 0, FadD28 FP inh -3, UGM FP inh -2, TcdB GH inh 1 and Rv3671c inh 4.
For Cn1cnc([N+](=O)[O-])c1Sc1nnc(-c2cccnc2)n1C the results were BioA inh 0, RecA splice inh 39*, FadD28 FP inh 0, UGM FP inh 3 and TcdB GH inh 1.
